Screen size: about 69,000 compounds; about 8,600 (12%) showed an effect of 50% or more. Shown is part of a subset that was picked to be rich in strong results.

This assay concerns Plasmodium berghei. Put plainly: Screen against P. berghei liver stage (PbLuc), transformed with Luciferase, at 10uM. In kind it is functional, HepG2. The following applies: tested at 10 uM.
As to `N#Cc1ccc(CNCCS(=O)(=O)N2CCc3ccccc32)cc1`, the INHIBITION was 60.3%.

Regarding `Cc1ccoc1C(=O)N1CC[C@@]2(C[C@H](NS(C)(=O)=O)CCO2)C1`, the INHIBITION was determined as 18.5%.

With `CCN(CC)C(CNC(=O)c1c(C)noc1C(C)C)c1ccsc1` (configuration not stated), the INHIBITION came out at 33.7%.

With `Cc1ccccc1CN1CCCC1c1cncc(Nc2nncs2)n1` (configuration not stated), the INHIBITION is 22%.

With `CC(C)c1nc2n(n1)CC(NCc1nnc(C(C)C)o1)CC2` (configuration not stated), the INHIBITION turned out to be 18.9%.

Consider `COc1ccc2c(c1)OCC(CNC(=O)CCc1c(C)n[nH]c1C)C2` (configuration not stated), for which the INHIBITION worked out at 35%.

On to `CC(C)(C)C(=O)NCC(=O)NCCc1nc(C(F)(F)F)cs1`, for which the INHIBITION was 15%.

As to `Cc1ncsc1-c1nnc(C2CCN(Cc3ccccc3Cl)CC2)o1`, the INHIBITION amounted to 29.3%.

As to `CN1CCCC(c2cccc(-c3cccc(Cl)c3)n2)C1` (configuration not stated), the INHIBITION worked out at 64.7%.

With `NC(=O)c1cccc(C(=O)N2CCCC(n3ccnc3)C2)c1` (configuration not stated), the INHIBITION turned out to be -31.5%.

As for `COC(=O)c1ccc2c(-c3ccnc(N[C@@H](C)CO)n3)c[nH]c2c1`, the INHIBITION is recorded as 18.9%.

For the compound `Cc1ccc(CN2CCC3(CC(C(=O)NCC4CC4)=NO3)C2)s1` (configuration not stated), the INHIBITION was -117%.

For the compound `CN(C)Cc1cnc(CC2CCN(CCc3ccccc3)CC2)cn1`, the INHIBITION is 9.05%.

Consider `O=C(N1CCCC1)N1CCC[C@]2(C[C@@H](OCc3ccncc3)CO2)C1`, for which the INHIBITION was 53.9%.

For `O=C(CCCc1ccccc1)N1CCCC(n2cncn2)C1` (configuration not stated), the INHIBITION worked out at -12.2%.

Consider `COC1CCN(c2ccc(NC(=O)Cn3cccn3)cc2)CC1`, for which the INHIBITION turned out to be 8.31%.

`COc1ccccc1CNC(Cc1cccs1)c1nc(C)c(C)s1` (configuration not stated): the INHIBITION turned out to be 55.6%.

Consider `O=C1NCCN(C(=O)CN2CCOC2=O)C1c1cccc(F)c1` (configuration not stated), for which the INHIBITION was 32%.

Regarding `COCc1nc2cc(NCc3ccc(C)o3)ccc2o1`, the INHIBITION stood at 11.8%.

As to `CC(=O)NCCCNC(=O)Nc1ccccc1-n1nc(C)cc1C`, the INHIBITION stood at 9.06%.

In the case of `COc1cc(Cl)c(NC(=O)NCCn2cccc2)cc1OC`, the INHIBITION was -102%.

`c1cnc(N2CCC3(COCCN(CC4CC4)C3)C2)nc1` (configuration not stated): the INHIBITION is recorded as 46.1%.

On to `Cn1cc(CN2CCc3onc(COc4cccnc4)c3C2)cn1`, for which the INHIBITION came out at 7.11%.

`O=C(O)Cn1ccc(=O)c2ccc(Cl)cc21`: the INHIBITION is 11.1%.

`N#CCCn1cnc2c(F)cc(Br)cc2c1=O`: the INHIBITION is 53.9%.

Turning to `N#Cc1ccccc1OCCN1CCCC1Cn1cncn1` (configuration not stated), the INHIBITION is reported as 48.1%.

For `COc1cc(C#N)ccc1OCC(=O)NS(=O)(=O)c1cccnc1`, the INHIBITION is 19.4%.

Regarding `CCS(=O)(=O)NC(CCSC)C(=O)Nc1ccc(C)cc1C` (configuration not stated), the INHIBITION turned out to be 31.2%.

For `CC(C)c1n[nH]c(C2CN(C(=O)COCC(F)(F)F)CCO2)n1` (configuration not stated), the INHIBITION was 31.6%.

For the compound `CN(Cc1cn2c(n1)CN(CC1CC1)CC2)Cc1ccco1`, the INHIBITION was determined as 8.53%.

As for `CN(Cc1ccc(C2CC(=O)Nc3n[nH]cc32)o1)S(C)(=O)=O` (configuration not stated), the INHIBITION was -38.1%.

Regarding `CC(C)c1noc(C(C)N2CCN(c3ccc(C#N)cn3)CC2)n1` (configuration not stated), the INHIBITION stood at 45.9%.

For `COc1ccc(N(C(=O)Cc2ccc(C)nc2)C(C)C)cc1F`, the INHIBITION stood at -75%.

As to `Cc1cccc(-c2ccc(C(=O)NCC3CCCO3)c(=O)[nH]2)c1` (configuration not stated), the INHIBITION is -29.1%.

Consider `CCCc1nc(C)cc(N2CCNC(C(=O)Nc3ccc(C)nc3)C2)n1` (configuration not stated), for which the INHIBITION was 46.1%.

Take `Cc1c[nH]nc1C1CCN(C(=O)C2CCOCC2)C1` (configuration not stated): the INHIBITION stood at 3.48%.

As for `CN(C)c1cc(C(=O)N2CCCN(c3cccnn3)CC2)ccn1`, the INHIBITION was determined as 38.7%.

As for `Cc1nn(C)c(C)c1S(=O)(=O)NCCn1ccc(-c2cccs2)n1`, the INHIBITION is listed as 63.1%.

For the compound `CCn1cnnc1CNC(=O)N(C)Cc1ccc2c(c1)OCO2`, the INHIBITION was found to be 59.4%.

For `CN(C)CCn1c([C@H]2CCCO2)cc2cccnc21`, the INHIBITION is listed as 56.8%.

Turning to `CCc1ccc(CNC(=O)Nc2cc(C)on2)s1`, the INHIBITION turned out to be 39.7%.

Take `CCCc1nc(CNc2ccc(F)c(F)c2)no1`: the INHIBITION is given as -9.51%.

Turning to `O=C(Nc1nc2c(s1)CN(S(=O)(=O)C1CC1)CC2)c1ccc(Cl)s1`, the INHIBITION is recorded as 73.3%.

In the case of `CN1CCCN(c2nccc(-c3c[nH]nc3-c3ccncc3)n2)CC1`, the INHIBITION is reported as 42.6%.

With `CC(C)N1CCC(c2ccnc3c(C(=O)N4CCOCC4)ncn23)CC1`, the INHIBITION is recorded as 12.7%.

Consider `CN1CCOC(CNCCc2ccccn2)C1` (configuration not stated), for which the INHIBITION is reported as 39.5%.

`CCc1nc(C2CCCN2Cc2nnc(Cc3ccccc3)o2)no1` (configuration not stated): the INHIBITION came to 5.97%.

As for `O=C(c1ccc(=O)[nH]n1)N1CCc2ccccc21`, the INHIBITION was 38.8%.

Turning to `CCCc1nc(C)cc(N2CCC3(CCC(=O)N(C4CC4)C3)CC2)n1`, the INHIBITION came out at -23.5%.

In the case of `COCC1CN(Cc2ccccn2)Cc2nn(C)cc21` (configuration not stated), the INHIBITION is given as 60.2%.

Turning to `c1cncc(COC[C@H]2CC[C@H]3[C@H](CCN3Cc3cccs3)O2)c1`, the INHIBITION was 31.8%.

For `Cn1cc(N2C[C@@H]3CN(Cc4ccccn4)C[C@@H]3C2=O)cn1`, the INHIBITION worked out at 34.9%.

For the compound `Cc1cccc(CN2CC[C@H]3[C@H]2CCN3Cc2cnn(C)c2)n1`, the INHIBITION was determined as 51.6%.

Consider `CN1C(=O)C(C)(C)COc2cc(NS(=O)(=O)c3ccccc3F)ccc21`, for which the INHIBITION is 22.3%.

On to `CC1c2ncc(COc3cccnc3)n2CCN1C(=O)Cc1ccco1` (configuration not stated), for which the INHIBITION is recorded as -36.3%.

In the case of `CNC(=O)c1ccc2c(c1O)OC(C)(C)C2`, the INHIBITION was determined as 30%.

As for `COc1ccc(N2CCCC3(C2)CN(c2nncs2)CCO3)cc1` (configuration not stated), the INHIBITION is 65.6%.
